GDH-TPI counter = inhibits GDH-TPI coupling enzymes, artifact for Mtb FBA screen | 1.2% of 360,000 active | GDH-TPI coupled enzyme counterscreen, NADH absorbance | inhibition, % at 4.8 µM; in the data active means inhibition above about 30%;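 further: 0% = DMSO wells and 100% = wells lacking the enzyme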
FBA Mtb inh = inhibitors of M. tuberculosis fructose-bisphosphate aldolase; AID 588726; purified M. tuberculosis FBA, fluorescence read-out; 2.3% of 360,000 active; P9WQA3; inhibition, % at 1 µM; in the data active means inhibition above about 27%;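 further: 0% = vehicle and 100% = reference inhibitor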
BJeLR lethal = kills HRASV12-expressing BJeLR cells; 0.17% of 300,000 active; AID 1554; BJeLR (HRASV12) viability, CellTiter-Glo ATP luminescence, 48 h; inhibition, % (no concentration beside the values); in the data active means inhibition above about 50%
RecA intein inh = blocks M. tuberculosis RecA intein splicing | inhibition, % (test concentration not listed) | cell-free RecA intein splicing, fluorescence | 0.75% of 290,000 active | P9WHJ3; in the data active means inhibition above about 30%;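 further: 0% = vehicle wells and 100% = reference inhibitor control wells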
Target sequence (P9WHJ3 whole entry, looked up): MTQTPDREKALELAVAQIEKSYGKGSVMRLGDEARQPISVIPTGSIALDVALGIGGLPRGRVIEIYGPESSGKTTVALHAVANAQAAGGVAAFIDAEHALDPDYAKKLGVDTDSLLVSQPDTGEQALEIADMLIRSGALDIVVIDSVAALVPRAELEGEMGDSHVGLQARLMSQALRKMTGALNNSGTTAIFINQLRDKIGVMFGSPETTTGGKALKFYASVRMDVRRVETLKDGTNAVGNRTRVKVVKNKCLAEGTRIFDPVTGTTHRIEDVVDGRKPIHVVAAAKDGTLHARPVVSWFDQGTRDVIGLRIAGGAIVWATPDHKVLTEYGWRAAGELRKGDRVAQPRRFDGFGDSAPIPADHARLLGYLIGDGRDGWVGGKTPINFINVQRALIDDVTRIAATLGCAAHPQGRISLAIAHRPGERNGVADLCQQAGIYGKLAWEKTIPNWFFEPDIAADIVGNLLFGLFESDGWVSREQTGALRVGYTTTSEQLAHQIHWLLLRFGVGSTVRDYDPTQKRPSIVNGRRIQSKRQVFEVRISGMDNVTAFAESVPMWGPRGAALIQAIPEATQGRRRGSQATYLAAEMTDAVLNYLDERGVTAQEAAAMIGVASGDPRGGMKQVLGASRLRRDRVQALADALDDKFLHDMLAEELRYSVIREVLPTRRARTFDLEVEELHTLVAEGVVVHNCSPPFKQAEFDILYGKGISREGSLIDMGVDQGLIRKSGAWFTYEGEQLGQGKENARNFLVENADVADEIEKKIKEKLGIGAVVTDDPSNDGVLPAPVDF
PrPC TRFRET = reduces human prion protein on the cell surface. inhibition, % at 13.8 µM. 0.43% of 370,000 active. cell surface PrPC, TR-FRET read-out. P04156; in the data active means inhibition above about 24%; further: 0% = median of the test wells and 100% = reference compound wells
An asterisk follows results filed as active. Most compounds without a hit are left out; they make up all but 4.2% or so of the library.

How did CCC[C@H]1[C@@H](N(C)Cc2ccccc2)CC[C@@]23CCCN2C(=O)CCC[C@@H]13 do in these assays?
PrPC TRFRET: 6

What do the screens show for `CCC(C)NC(=O)CN1C(=O)C2CCCCN2C(=O)c2ccccc21` (centres undefined)?
PrPC TRFRET: -4

Results for COCC(=O)N1[C@H](CO)[C@@H](c2ccc(-c3cccnc3)cc2)[C@H]1CN(C)S(=O)(=O)c1ccccc1[N+](=O)[O-] ?
PrPC TRFRET: 11

Results for O=C(Nc1nc2c(F)cccc2s1)c1ccco1 ?
GDH-TPI counter: 36*; FBA Mtb inh: 6; BJeLR lethal: 14; RecA intein inh: -1; PrPC TRFRET: -5

Results for COC(=O)C1=C(C)N(Cc2cccc(C(F)(F)F)c2)C(=NCc2ccc3c(c2)OCO3)NC1CCc1ccccc1 (centres undefined) ?
PrPC TRFRET: -6

Results for CCCCOCCCNC(=O)C[C@@H]1C(=O)N(CCc2ccc(Cl)cc2)C2=CCCCC[C@]21C(=O)OC ?
PrPC TRFRET: 6

What do the screens show for `O=C(CSc1nc(-c2ccco2)cc(C(F)(F)F)n1)Nc1cccnc1`?
GDH-TPI counter: 32*; FBA Mtb inh: -1; BJeLR lethal: 3; RecA intein inh: -1; PrPC TRFRET: 4

How did N#Cc1c(NC(=O)CSc2nnc(-c3ccccc3)o2)sc2c1CCCC2 do in these assays?
GDH-TPI counter: 31*; FBA Mtb inh: 1; BJeLR lethal: -1; RecA intein inh: 0

How did O=C(N[C@H](Cc1ccccc1)C(=O)N1CCN(c2ccc(Cl)cn2)CC1)[C@H]1O[C@@H](n2ccc(=O)[nH]c2=O)[C@H](O)[C@@H]1O do in these assays?
PrPC TRFRET: 2

How did CS(=O)(=O)N[C@@H]1C[C@@H]2O[C@H](CO)CC[C@@H]2O[C@@H]1CCc1ccc(-c2ccccc2F)cc1 do in these assays?
PrPC TRFRET: 5

What do the screens show for `COC(=O)C1=CN(c2ccc(OC)cc2)C=C(C(=O)OC)C1c1ccc([N+](=O)[O-])cc1`?
GDH-TPI counter: 0; FBA Mtb inh: 1; BJeLR lethal: 9; RecA intein inh: -5; PrPC TRFRET: -4

What do the screens show for `COc1ccccc1CNC(=O)c1ccc(NS(C)(=O)=O)cc1`?
GDH-TPI counter: -2; FBA Mtb inh: 5; BJeLR lethal: 4; RecA intein inh: 0; PrPC TRFRET: -2

How did COC(=O)c1ccc(Cl)c(-c2ccc(/C=N/NC(=O)Nc3ccccc3)o2)c1 do in these assays?
GDH-TPI counter: 6; FBA Mtb inh: -1; BJeLR lethal: 1; RecA intein inh: -5; PrPC TRFRET: 7

How did CCOc1ccccc1NC(=O)NNC(=O)CCn1nc(C)c([N+](=O)[O-])c1C do in these assays?
PrPC TRFRET: -1

Results for O=C1C(=O)N(CCO)C(c2ccc(Br)cc2)/C1=C(\O)c1ccccc1 (centres undefined) ?
GDH-TPI counter: 33*; FBA Mtb inh: 2; BJeLR lethal: -2; RecA intein inh: -4; PrPC TRFRET: 1

How did CC(/C=N/NC(=O)c1nnn(-c2nonc2N)c1C(C)C)=C\c1ccco1 do in these assays?
GDH-TPI counter: 37*; FBA Mtb inh: 5; BJeLR lethal: 9; RecA intein inh: 12; PrPC TRFRET: -6

How did CCc1cc(=O)oc2cc(C)cc(OCC(=O)N3CCC(C(=O)NC(C)C)(c4ccccc4)CC3)c12 do in these assays?
GDH-TPI counter: 2; FBA Mtb inh: 66*; BJeLR lethal: 9; RecA intein inh: 3; PrPC TRFRET: 1

What do the screens show for `Nc1[nH]c(C(=O)c2ccc(Br)cc2)c(-c2ccc(Cl)cc2[N+](=O)[O-])c1C(=O)NCCc1c[nH]c2ccccc12`?
PrPC TRFRET: 7

Results for Clc1cccc(Cl)c1/C=C/c1nc2ccccc2[nH]1 ?
GDH-TPI counter: 15; FBA Mtb inh: 138*; BJeLR lethal: -6; RecA intein inh: 16

Results for Cc1cccc2c1-c1sc(C(=O)NCCCN3CCC(C)CC3)cc1CO2 ?
GDH-TPI counter: 16; FBA Mtb inh: active; BJeLR lethal: 10; RecA intein inh: -50; PrPC TRFRET: -25

What do the screens show for `O=C(CCl)Nc1ccccc1C(=O)Nc1ccc2c(c1)OCO2`?
GDH-TPI counter: 8; FBA Mtb inh: -1; BJeLR lethal: 18; RecA intein inh: 38*; PrPC TRFRET: -5

How did Cn1c(SCC(N)=O)nnc1-c1ccc(S(=O)(=O)N2CCCC2)cc1 do in these assays?
GDH-TPI counter: 5; FBA Mtb inh: 2; BJeLR lethal: -6; RecA intein inh: -1; PrPC TRFRET: 5

What do the screens show for `CCCc1nc(SCC(=O)N2CCc3ccccc3C2)c2ccccc2n1`?
GDH-TPI counter: 7; FBA Mtb inh: 5; BJeLR lethal: -5; RecA intein inh: 32*; PrPC TRFRET: 22

Results for Nc1cnccc1C(=O)O ?
GDH-TPI counter: 9; FBA Mtb inh: 6; BJeLR lethal: 3; RecA intein inh: -12; PrPC TRFRET: 7
